Laboratory results as given in the supplement of paper PMC6555819.

These sequences were tested on VDR:RXRa (NR concentration 270 nM, RXRa partner concentration 90 nM) (assay: PBM binding z-score (relative to random genomic background probes); higher = stronger binding; sequences stand for … in GC…GCGATTGACAGCGTAGAATGAAGG).
Experimental: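 Protein-binding microarray (Agilent 4x180K custom design, double-stranded 60-nt probes: 5' GC cap, 34-nt variable region, 24-nt constant primer region; full probe sequence given). Purified or IVT nuclear receptor:RXRα heterodimers (3:1 NR:RXRα, mostly 270:90 nM) or homodimers were incubated for 1 h in PBS with 2% milk and no ligand, then detected with Alexa488 antibodies. Fluorescence from o1-orientation probes (~5 replicates averaged) was converted to z-scores against 500 random hg19 background probes. Variable regions are seed direct-repeat (DR0–DR5) sites, all their single-nucleotide variants and half-site ablations.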

Row | Sequence | PBM binding z-score
1 | ATATGTAGGTTATCGGGTCATGCAGTTTGCGCAT | 4.98
2 | CCTAGCAGGCCGGGGTCACTCAAGCATTTCGCTT | 4.94
3 | CGAACGAGAGCATGAGTTGATAGCAAATGCCGAT | -0.244
4 | TGTCAAAGTTCAAAGCTAACGTAAGTATCCACAC | 4.16
5 | TAGCCTAGGTCATGCGGGCCATTATAGTGTCGGC | 4.09
6 | TCTAGCAGGCCAGAGGGCCACTCAAGAGGTACGG | -0.505
7 | AGATGTAGGTTACATCCGGGTCATTCAGGCTATG | 4
8 | CAAACTAGGTCACGAAAGGTTAAAGTCGAATGAC | 5.27
9 | TCTTGTAGATCAGCAGGTTATGAAAGCTGGCCAA | 0.359
10 | CAAACTAGCTCAAGAGGTCAAAGTCCGCTTCCCG | 4.96
11 | TCAGACAGGTGAAGGTAACTCAAGTACGCAGTCG | 1.12
12 | TCGAGTAGGTTAGGGACATTCAGAATGGCGTCGA | -0.0636
13 | CCAGACAGGTGAGAAGATAACTCAGCCTCGATTA | 0.035
14 | GCTGCTAGGTCAGGTTGGTCAGCAAACGGGTACG | 0.616
15 | CGAACTAGGTCATCCACGACAGTGAATACATTGA | 2.18
16 | TCATAAAGGTAAAAGGTGAAAGTCGGTGTGGTAA | 1.89
17 | CTTACTGGGCCACGAAAGGTCATTGATTCAGTGA | 4.64
18 | CCTAGCAGGCTAATCTGGGTCACTCAAGGCTTGA | 0.385
19 | TAGCCTAGGTCATTGGCCCAGTATAGTACGCATC | 2.09
20 | TCGAGTAGGTTAGGGGAATTCAGAATGGCGTCGA | -0.154

Row | Sequence | PBM binding z-score
21 | ACTCGGAGGACAAAGGCCAGAGCTACGCCAGTGA | -0.667
22 | CAAACTAGGTCAAGGTCAAAGTCGGTTTGTGCCA | 5.23
23 | CCTACTGGGCCAAAAAGGTCAATGATGCCGATAA | 4.18
24 | AGAATGTGGTTAAGATCAGGGAAACAGAATACAT | -0.0223
25 | CCTCACGGGTCACGAGGTTATAGCACGACGAGCG | 4.79
26 | GCTTACGGGTCAAAGGTTATAGAATGAATAGAAT | 5.63
27 | AGTCAAAGTTCTGGACGAGGTAACGTAAAGCACG | -0.216
28 | ACTATTAGTTGAGGCGAGGGCAACCGATAGGTTG | 0.632
29 | CCGAGTAGGTTCTGGGGCATTCAGGCAACGGTGA | -0.552
30 | CCTTACGGGTCAATGTTATAGCACGGGTGGTACG | 2.57
31 | CAAACTAGGTCAAGGTCAATGTCGGTTTGTGCCA | 4.81
32 | TCTATTTGGTCAAAGGTCACACACTCGAAATGCG | 5.41
33 | CAAACTAGGTCACCGGAAGGTCAAGGTCCGCATG | 5.58
34 | ATCGAAAGGTCGACGAGGCGAGTATACACCGTTT | 3.79
35 | CCTAGCAGGCCTGGGTCACTCAAGCATTTCGCTT | 0.546
36 | TTACCATGGTGAAGGTCGTTGATCCCTCTGTAGA | 0.949
37 | ACTCGGAGGACAAAGGTCAGATCTACGCCAGTGA | 3.49
38 | CGAACGAGGGCATGAGTTGATACCAAATGCCGAT | 1.83
39 | ATATGTAGGCTACATCCGGGTCATTCAGGCTATG | 2.92
40 | ATCGAAAGGTCGAGGGGAGTATAGAGAAAGGGAA | 2.67
